{"source": "ChEMBL document CHEMBL4513216", "about": "“Probing the Open Global Health Chemical Diversity Library for Multistage-Active Starting Points for Next-Generation Antimalarials” (ACS Infect Dis, 2020)", "note": "About 2,100 (3.2%) of roughly 65,000 compounds showed an effect of 50% or more. The median lay at about -52%. For the sample, strong results were picked, then their nearest neighbours and some compounds at random."}
{"system": "Plasmodium falciparum", "experiment": "Screen against P. falciparum Asexual Blood Stage (ABS), at 5uM", "type": "functional, Dd2", "settings": "tested at 5 uM", "units": {"INHIBITION": "%"}}
{"smiles": "O=C1Nc2ccccc2C12CCN(Cc1cccs1)CC2", "INHIBITION": -14.5}
{"smiles": "Cc1nc(CN2CC[C@H]3C[C@H](c4ccncn4)O[C@@H]3C2)cs1", "INHIBITION": -62.5}
{"smiles": "Cc1cccc(CN2CCC23CCCNC3)n1", "note": "(stereo not drawn)", "INHIBITION": 12}
{"smiles": "O=C(c1onc2ccccc12)N1CCC2(CCCNC2)C1", "note": "(stereo not drawn)", "INHIBITION": -59.1}
{"smiles": "COC(=O)C(C)(C)NC(=O)c1cnc(Cc2ccc(F)cc2)s1", "INHIBITION": 75.4}
{"smiles": "CCN1CCC2(CCC1=O)CN(c1nccc(N)n1)CCN2C", "note": "(stereo not drawn)", "INHIBITION": -4.03}
{"smiles": "CCCS(=O)(=O)N1CCc2c(COCC)cncc2C1", "INHIBITION": -24.8}
{"smiles": "NC(=O)C1CN(C(=O)Cc2cccnc2)CCN(C2CCOCC2)C1", "note": "(stereo not drawn)", "INHIBITION": -92.3}
{"smiles": "CN1CCC(N(C)C[C@H]2CC[C@@H](Cc3ccc4occc4c3)O2)CC1", "INHIBITION": 85.8}
{"smiles": "CO[C@H]1CN(C(C)C)C[C@@H]1NC(=O)c1cc(-c2ccccc2O)n[nH]1", "INHIBITION": 90}
{"smiles": "Fc1cnc(N2CCCC3(CCN(Cc4ccsc4)C3)C2)nc1", "note": "(stereo not drawn)", "INHIBITION": 87.6}
{"smiles": "Cc1cc(N(C)CCOc2ccccc2F)nc(N)n1", "INHIBITION": 85.3}
{"smiles": "c1cc(CN2C[C@@H]3OCCN(CCN4CCCC4)[C@@H]3C2)ccn1", "INHIBITION": -104}
{"smiles": "Cc1cc(N2CCCC2c2cccnc2)nc(C)n1", "note": "(stereo not drawn)", "INHIBITION": -10.2}
{"smiles": "CCCN1CCC2(Cc3ccccc3NC2=O)C1", "note": "(stereo not drawn)", "INHIBITION": -3.59}
{"smiles": "O=C(Nc1cccnc1)[C@H]1CN(Cc2cccs2)C[C@H]2OCC[C@@H]12", "INHIBITION": 2.31}
{"smiles": "COc1cccc([C@@H]2CCN(Cc3cn(C)c4ccccc34)C[C@H]2O)c1", "INHIBITION": 78}
{"smiles": "COCCN1CCN(Cc2cccnc2)[C@H]2CS(=O)(=O)C[C@H]21", "INHIBITION": -9.43}
{"smiles": "CCS(=O)(=O)N1CCc2c(COC)cncc2C1", "INHIBITION": -61.4}
{"smiles": "COCCNC(=O)[C@@]12CCO[C@@H]1CCN(Cc1c(C)noc1C)C2", "INHIBITION": -191}
{"smiles": "CCN1C[C@@H]2[C@@H](OC)CCN(C(=O)Cc3ccsc3)[C@@H]2C1", "INHIBITION": 60}
{"smiles": "COc1ccc(CNC(C)c2ccc(Cl)cc2)c(OC)c1OC", "note": "(stereo not drawn)", "INHIBITION": 80.9}
{"smiles": "Cc1nc(CN2CCO[C@@H]3CC(COc4ccccn4)C[C@H]32)cs1", "note": "(stereo partly drawn)", "INHIBITION": -52.4}
{"smiles": "Oc1cccc(CN2C[C@@H]3CC[C@H]2CN(Cc2ccncc2)C3)c1", "INHIBITION": -31.9}
{"smiles": "COc1ccc(CC(=O)N2CCN(Cc3ccco3)C[C@@H]2C)cc1", "INHIBITION": -22.3}
{"smiles": "Cc1cccnc1[C@H](C)Nc1nc(-c2cccnc2)nc2c1CNC2", "INHIBITION": 78}
{"smiles": "Cc1cn2c(n1)C(CNCc1cccc3c1OCO3)CCC2", "note": "(stereo not drawn)", "INHIBITION": 82.1}
{"smiles": "c1cncc(O[C@H]2CC[C@H]3[C@H]2OCCN3C2CCC2)c1", "INHIBITION": -27.2}
{"smiles": "CN(Cc1ccccc1)c1ncccc1CNC1CCC1", "INHIBITION": 71.1}
{"smiles": "CN1CCN(Cc2ccccc2Oc2nccc3occc23)CC1", "INHIBITION": 77.4}
{"smiles": "Fc1cccc(CN2CCC(c3cc4ncccc4cn3)CC2)c1F", "INHIBITION": 89.4}
{"smiles": "CC[C@H]1CN2CC[C@H]1C[C@@H]2CNCc1ccc(N(C)C)cc1", "INHIBITION": 62.8}
{"smiles": "c1ccc(O[C@@H]2CC[C@H]3[C@H]2OCCN3CC2CCOCC2)nc1", "INHIBITION": -83.6}
{"smiles": "CCOC(=O)N1CCC(NC(C)Cc2cc(C)n[nH]2)CC1", "note": "(stereo not drawn)", "INHIBITION": -139}
{"smiles": "c1ccc(-c2nc3c(c(NCc4n[nH]c5c4CCC5)n2)CCNC3)cc1", "INHIBITION": 89.6}
{"smiles": "CNC(=O)c1ccc2c(c1)C1(CCN(CC(C)C)CC1)C(=O)N2", "INHIBITION": -15.5}
{"smiles": "O=C(c1ccccc1F)N1CC2(CCNCC2)c2cc(Cl)ccc21", "INHIBITION": 77}
{"smiles": "Cc1noc(C)c1CN1CC[C@H]2OCC[C@@]2(C(=O)NCC2CC2)C1", "INHIBITION": -139}
{"smiles": "O=S1(=O)CCC(n2cc(C3=CCN(CCN4CCCCC4)CC3)cn2)C1", "note": "(stereo not drawn)", "INHIBITION": 12.6}
{"smiles": "Cc1cc(CC(=O)N2CCN(CC3CC3)[C@@H]3CS(=O)(=O)C[C@@H]32)ccc1F", "INHIBITION": -75.7}
{"smiles": "O=C(CC1[C@H]2CN(Cc3ccncc3)C[C@@H]12)N1CCCC1", "note": "(stereo partly drawn)", "INHIBITION": -109}
{"smiles": "Cc1cnc(NCCc2c[nH]cn2)nc1-c1ccnn1C", "INHIBITION": -84}
{"smiles": "Fc1cccc(CN2CCC3(CCN3c3ncccn3)C2)c1", "note": "(stereo not drawn)", "INHIBITION": 27.1}
{"smiles": "c1ccc(CN2CCN3C[C@H](Oc4cncnc4)C[C@H]3C2)nc1", "INHIBITION": -102}
{"smiles": "Cc1ccc(-c2cn3c(n2)CO[C@@H](CNCc2nccn2C)C3)cc1", "INHIBITION": 87.4}
{"smiles": "COc1ccc(C(=O)C2CCCN(Cc3cccc(F)c3)C2)c(OC)c1", "note": "(stereo not drawn)", "INHIBITION": 23.9}
{"smiles": "O=C1CC2(CCN(Cc3cccnc3)C2)CN1c1cncnc1", "note": "(stereo not drawn)", "INHIBITION": -101}
{"smiles": "Cc1ncsc1CN1C[C@@H]2CCCO[C@@H]2[C@H](Nc2ccccn2)C1", "INHIBITION": -27.2}
{"smiles": "Cc1c(C)n(CC(O)CN2CCC(C)CC2)c2c(Cl)cccc12", "note": "(stereo not drawn)", "INHIBITION": 83}
{"smiles": "O=C(c1ccoc1)N1CCO[C@@H]2CNC[C@@H]21", "INHIBITION": -14.6}
{"smiles": "Cc1c(C(=O)O)nnn1Cc1cccc(C(F)(F)F)c1", "INHIBITION": -66.5}
{"smiles": "c1ccc(CN2CCC3(CC2)CC(Nc2nccs2)CO3)nc1", "note": "(stereo not drawn)", "INHIBITION": 75}
{"smiles": "CCCN1CC2(CCN(c3ncc(F)cn3)CC2)CC1C(=O)O", "note": "(stereo not drawn)", "INHIBITION": -31.5}
{"smiles": "c1cncc(OC[C@@H]2CCC[C@@]23CNCCO3)c1", "INHIBITION": 67}
{"smiles": "CC(C)CCN1C[C@@H]2OCCN(c3ncc(F)cn3)[C@@H]2C1", "INHIBITION": -2.26}
{"smiles": "O=C(c1ccccc1)N1CCO[C@@H]2CNC[C@@H]21", "INHIBITION": -70.7}
{"smiles": "COc1ccc(C(C)NCc2cscn2)cc1Cn1cccn1", "note": "(stereo not drawn)", "INHIBITION": 71.6}
{"smiles": "CN(C[C@H]1CN2CC[C@H]1C[C@@H]2CNC(=O)c1ccco1)c1ccccc1", "INHIBITION": 71.2}
{"smiles": "O=c1[nH]c(NC2CCCC2)nc2nccc(-c3ccco3)c12", "INHIBITION": 72.4}
{"smiles": "COc1ccc(CC(=O)N2CCN(Cc3ccco3)C[C@@H]2C)cc1OC", "INHIBITION": -135}
{"smiles": "Cc1cccc(CN2CC3C[C@]3(NC(=O)c3ccco3)C2)n1", "note": "(stereo partly drawn)", "INHIBITION": -83.2}
{"smiles": "NC(=O)N1CC2(CCNCC2)c2cc(Cl)ccc21", "INHIBITION": -61}
{"smiles": "Cc1noc([C@H]2C[C@H]3OCC[C@H]3N(Cc3ccncc3)C2)n1", "INHIBITION": -164}
{"smiles": "OC[C@H]1CN2CCN(c3ccccn3)C[C@@H]2[C@@H]1c1ccccc1", "INHIBITION": -11.3}
{"smiles": "CN(C)C(=O)C1CCC2(CCNCC2)C1", "note": "(stereo not drawn)", "INHIBITION": -63}
{"smiles": "CC(C)OCCNC1(c2ccc(Cl)cc2)CCOCC1", "INHIBITION": 37.7}
{"smiles": "CCCc1nnc2sc(C3CCN(CC)CC3)nn12", "INHIBITION": -55.6}
{"smiles": "Cc1noc([C@@H]2C[C@H]3CN(Cc4cc(C)on4)C[C@H]3O2)n1", "INHIBITION": -92.2}
